For some of these results: Entries with a potency or affinity are not part of this list. Activity calls are given as the source filed them. Unless noted, no rule for the calls is given here.
Columns and labels:
[1] = antimalarial activity against Dd2 strain (AID 2302;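 active = growth inhibition above 50% at the single 2 µM test dose, taken to imply half-maximal potency below 2 µM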;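 also: 0% = DMSO untreated growth and 100% = chloroquine plus artemisinin killed control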); settings: P. falciparum Dd2 in RBCs, LDH growth readout, 72 h; at 2 µM; active compounds read high
[2] = human hepatoma cell viability loss – ATP luminescence, cytotoxicity control for P. falciparum antimalarial project, primary screen (AID 2303;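 active = inhibition above 50%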;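 also: 0% = DMSO wells and 100% = digitonin-killed cells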); settings: HepG2 viability, 24-48 h, at 10 µM, active compounds read high
[3] = biological target: L-lactate dehydrogenase (Plasmodium falciparum (isolate CDC / Honduras)) (UniProt Q27743); experiment: PfLDH activity inhibition – cell lysate, 3D7 strain, counter-screen for P. falciparum growth inhibition project (AID 2304);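 also: 0% = vehicle and 100% = reference inhibitor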; settings: P. falciparum 3D7 crude extract, LDH APAD/NBT absorbance; at 2 µM; active compounds read high
Chain of L-lactate dehydrogenase (Plasmodium falciparum (isolate CDC / Honduras)) (Q27743 whole entry, looked up): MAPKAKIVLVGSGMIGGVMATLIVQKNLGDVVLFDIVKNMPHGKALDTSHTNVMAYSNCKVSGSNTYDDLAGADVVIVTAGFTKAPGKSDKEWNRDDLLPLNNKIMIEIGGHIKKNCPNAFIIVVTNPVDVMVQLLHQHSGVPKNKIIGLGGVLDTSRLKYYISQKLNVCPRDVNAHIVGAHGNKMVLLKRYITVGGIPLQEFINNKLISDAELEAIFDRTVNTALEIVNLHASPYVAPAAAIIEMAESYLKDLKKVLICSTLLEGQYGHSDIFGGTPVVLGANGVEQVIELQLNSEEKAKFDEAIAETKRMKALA

[4] = inhibition of 3D7 malaria parasite growth – strain 3D7 (AID 2306);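 also: 0% = DMSO wells and 100% = chloroquine plus artemisinin control wells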; settings: P. falciparum 3D7 erythrocytic growth, LDH absorbance, 72 h; at 2 µM; active compounds read high
[5] = biological target: Calcium-dependent protein kinase 1 (Plasmodium falciparum (isolate 3D7)) (UniProt P62344); experiment: PfCDPK1 kinase inhibitors, biochemical, TCAMS library (AID 1159585; cut-off not given, nearly all actives have IC50 up to about 0.98 µM;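 also: inhibitors leave more ATP so luminescence rises with inhibition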); settings: recombinant PfCDPK1, Kinase-Glo ATP depletion luminescence
Chain of Calcium-dependent protein kinase 1 (Plasmodium falciparum (isolate 3D7)) (P62344 whole entry, looked up): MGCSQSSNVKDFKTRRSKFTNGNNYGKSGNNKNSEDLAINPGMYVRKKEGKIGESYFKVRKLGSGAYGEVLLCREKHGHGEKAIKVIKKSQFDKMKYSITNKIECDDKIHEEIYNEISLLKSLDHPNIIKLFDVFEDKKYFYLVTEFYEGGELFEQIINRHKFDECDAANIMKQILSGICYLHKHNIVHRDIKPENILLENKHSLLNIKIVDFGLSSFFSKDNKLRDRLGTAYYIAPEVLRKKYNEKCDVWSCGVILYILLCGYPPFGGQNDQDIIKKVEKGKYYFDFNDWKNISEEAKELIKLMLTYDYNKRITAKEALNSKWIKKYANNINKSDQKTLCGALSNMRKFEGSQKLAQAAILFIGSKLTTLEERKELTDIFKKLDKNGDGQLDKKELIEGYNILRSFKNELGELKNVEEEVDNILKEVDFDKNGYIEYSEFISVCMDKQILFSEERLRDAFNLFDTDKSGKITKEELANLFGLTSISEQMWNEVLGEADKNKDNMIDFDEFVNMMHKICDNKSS

[6] = biological target: Plasmodium falciparum protein kinase 6 (PK6, PF3D7_1337100) (UniProt Q8IDW1); experiment: PfPK6 kinase inhibitors, biochemical, TCAMS library (AID 1159586); settings: recombinant PfPK6, Kinase-Glo ATP depletion luminescence
Chain of Plasmodium falciparum protein kinase 6 (PK6, PF3D7_1337100) (Q8IDW1 1-305): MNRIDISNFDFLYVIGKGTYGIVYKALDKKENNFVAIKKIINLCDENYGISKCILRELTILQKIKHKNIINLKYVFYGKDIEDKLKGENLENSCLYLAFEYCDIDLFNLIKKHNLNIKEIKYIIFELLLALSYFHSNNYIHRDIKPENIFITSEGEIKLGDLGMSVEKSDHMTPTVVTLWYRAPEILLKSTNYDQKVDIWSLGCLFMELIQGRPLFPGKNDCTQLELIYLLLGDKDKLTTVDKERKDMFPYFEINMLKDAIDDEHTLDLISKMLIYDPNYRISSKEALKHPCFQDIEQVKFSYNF

[7] = biological target: Protein kinase 7 (PK7), Plasmodium falciparum 3D7 (PF3D7_0213400) (UniProt Q7YTF7); experiment: inhibition of Plasmodium PK7 catalytic activity – biochemical, TCAMS antimalarial set, Kinase-Glo luminescence (AID 1159587); settings: recombinant PfPK7, Kinase-Glo ATP depletion luminescence
Chain of Protein kinase 7 (PK7), Plasmodium falciparum 3D7 (PF3D7_0213400) (Q7YTF7 1-343): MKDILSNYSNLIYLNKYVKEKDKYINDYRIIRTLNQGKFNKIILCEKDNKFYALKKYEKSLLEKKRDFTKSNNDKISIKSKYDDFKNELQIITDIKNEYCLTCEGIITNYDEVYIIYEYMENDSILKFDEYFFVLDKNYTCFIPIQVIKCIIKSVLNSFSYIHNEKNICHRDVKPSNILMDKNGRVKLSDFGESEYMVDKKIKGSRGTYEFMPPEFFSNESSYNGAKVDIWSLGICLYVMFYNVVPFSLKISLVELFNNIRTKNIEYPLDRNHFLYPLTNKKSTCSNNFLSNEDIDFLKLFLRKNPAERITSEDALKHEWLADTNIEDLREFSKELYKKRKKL

[8] = biological target: Calcium-dependent protein kinase 4 (Plasmodium falciparum (isolate 3D7)) (UniProt Q8IBS5); experiment: PfCDPK4 kinase inhibitors, biochemical, TCAMS library (AID 1159588; cut-off not given, nearly all actives have IC50 up to about 0.91 µM); settings: recombinant PfCDPK4, Kinase-Glo ATP depletion luminescence
Chain of Calcium-dependent protein kinase 4 (Plasmodium falciparum (isolate 3D7)) (Q8IBS5 whole entry, looked up): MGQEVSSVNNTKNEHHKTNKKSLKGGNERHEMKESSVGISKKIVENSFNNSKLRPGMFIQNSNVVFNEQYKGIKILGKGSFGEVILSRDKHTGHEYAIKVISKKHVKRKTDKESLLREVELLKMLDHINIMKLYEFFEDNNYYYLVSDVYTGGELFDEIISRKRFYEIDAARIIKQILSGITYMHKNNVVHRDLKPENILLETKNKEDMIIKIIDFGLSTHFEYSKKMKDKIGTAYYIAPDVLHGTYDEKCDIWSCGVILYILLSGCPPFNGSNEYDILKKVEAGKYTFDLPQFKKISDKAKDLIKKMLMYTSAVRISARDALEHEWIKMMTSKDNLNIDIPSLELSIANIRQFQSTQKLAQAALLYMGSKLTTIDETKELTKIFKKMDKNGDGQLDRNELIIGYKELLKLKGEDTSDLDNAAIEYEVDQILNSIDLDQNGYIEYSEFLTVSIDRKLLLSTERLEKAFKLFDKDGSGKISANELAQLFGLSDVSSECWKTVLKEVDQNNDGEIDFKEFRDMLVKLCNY

c1ccc(CN2CCc3cc4nccc(N5CCNCC5)c4cc32)cc1
active: growth inhibition [1] 99% | growth inhibition [4] 100%
inactive: inhibition [2] 9% | inhibition [3] -4% | outcome [5] | outcome [6] | outcome [7] | outcome [8]

COc1ccccc1-c1cc(C(=O)N2CCN(S(=O)(=O)c3ccc(C)cc3)CC2)[nH]n1
active: growth inhibition [1] 88% | growth inhibition [4] 88%
inactive: inhibition [2] -12% | inhibition [3] -4% | outcome [5] | outcome [6] | outcome [7] | outcome [8]

COc1ccc(CN2CCC(CNCc3cccc(-c4ccccc4)c3)CC2)cc1
inactive: inhibition [3] 2% | outcome [5] | outcome [6] | outcome [7] | outcome [8]
active: growth inhibition [1] 92% | inhibition [2] 96% | growth inhibition [4] 100%

COc1ccc(-c2csc3ncnc(Cl)c23)cc1
inactive: inhibition [2] -15% | inhibition [3] 5% | outcome [5] | outcome [6] | outcome [7] | outcome [8]
active: growth inhibition [1] 97% | growth inhibition [4] 96%

O=C(/C=C/c1ccc(Cl)c(Cl)c1)NCCCCCN1CCC(NC(=O)Nc2cc(F)ccc2F)CC1
active: inhibition [2] 78% | growth inhibition [4] 98%
inactive: growth inhibition [1] 22% | inhibition [3] 3% | outcome [5] | outcome [6] | outcome [7] | outcome [8]

COc1ccc(NC(=O)Nc2cc(C)nc3ccccc23)cc1Cl
active: growth inhibition [4] 104%
inactive: growth inhibition [1] 49% | inhibition [2] 4% | inhibition [3] -2% | outcome [5] | outcome [6] | outcome [7] | outcome [8]

COc1cccc(-c2ccc3c(-c4cccc(S(C)(=O)=O)c4)cnc(N)c3c2)c1
active: growth inhibition [4] 96%
inactive: growth inhibition [1] 21% | inhibition [2] 45% | inhibition [3] -6% | outcome [5] | outcome [6] | outcome [7] | outcome [8]

Oc1cc(Nc2ccnc3cc(I)ccc23)ccc1F
active: growth inhibition [1] 99% | growth inhibition [4] 99%
inactive: inhibition [2] -6% | inhibition [3] 0% | outcome [5] | outcome [6] | outcome [7] | outcome [8]

CCN(CC)CCN(Cc1ccc(-c2ccc(C#N)cc2)cc1)C(=O)Cn1c(CCc2cccc(F)c2F)nc(=O)c2ccccc21
active: growth inhibition [4] 100%
inactive: growth inhibition [1] 46% | inhibition [2] 31% | inhibition [3] -1% | outcome [5] | outcome [6] | outcome [7] | outcome [8]

CNC(=O)c1cnc(Nc2ccc(OCC(O)CN(C)C)cc2)nc1Nc1cccc([N+](=O)[O-])c1 (stereo not given)
active: growth inhibition [1] 94% | inhibition [2] 52% | growth inhibition [4] 100%
inactive: inhibition [3] -1% | outcome [5] | outcome [6] | outcome [7] | outcome [8]

O=C(NCc1ccco1)c1ccc(S(=O)(=O)c2ccc(Cl)cc2)cc1
active: growth inhibition [1] 95% | growth inhibition [4] 97%
inactive: inhibition [2] 6% | inhibition [3] -3% | outcome [5] | outcome [6] | outcome [7] | outcome [8]

Cn1cncc1C(=O)Nc1ccc(-c2cccc(-c3nc4ccc(F)cc4[nH]3)c2)cc1
active: growth inhibition [4] 102%
inactive: growth inhibition [1] 23% | inhibition [2] 5% | inhibition [3] 2% | outcome [5] | outcome [6] | outcome [7] | outcome [8]

CCN(CCN(C)C)Cc1ccc(-c2ccc(NS(=O)(=O)c3cccc4cccnc34)cc2)cc1
inactive: inhibition [2] 16% | inhibition [3] 1% | outcome [5] | outcome [6] | outcome [7] | outcome [8]
active: growth inhibition [1] 57% | growth inhibition [4] 91%

N#Cc1ccc2c(c1)CCN(CCC1CCC(NC(=O)c3cc4ccc(Cl)cc4[nH]3)CC1)C2 (stereo not given)
inactive: growth inhibition [1] -2% | inhibition [2] 5% | inhibition [3] -3% | outcome [5] | outcome [6] | outcome [7] | outcome [8]
active: growth inhibition [4] 103%

CCN(CCCN1CCCCC1)c1cc(C)nc(Nc2ccc(C)cc2)n1
active: growth inhibition [4] 101%
inactive: growth inhibition [1] 10% | inhibition [2] 17% | inhibition [3] -1% | outcome [5] | outcome [6] | outcome [7] | outcome [8]

CC(C)COc1ccc(Cl)cc1Cc1ccc(-c2nc3c(F)c(F)ccc3[nH]2)o1
inactive: inhibition [2] 26% | inhibition [3] -1% | outcome [5] | outcome [6] | outcome [7] | outcome [8]
active: growth inhibition [1] 85% | growth inhibition [4] 94%

O=C(Nc1ccc(OC2CCN(Cc3ccsc3)C2)c(Cl)c1)c1ccsc1 (stereo not given)
inactive: inhibition [2] 4% | inhibition [3] 0% | outcome [5] | outcome [6] | outcome [7] | outcome [8]
active: growth inhibition [1] 70% | growth inhibition [4] 85%

CCCNC(=O)Nc1cc2cc(-c3cccc(CN4CCCCC4)c3)ccc2n2c(C)nnc12
active: growth inhibition [1] 50% | inhibition [2] 60% | growth inhibition [4] 100%
inactive: inhibition [3] 0% | outcome [5] | outcome [6] | outcome [7] | outcome [8]

C#CCOc1ccc2ccccc2c1CNCCCCCCNCc1c(OCC#C)ccc2ccccc12
inactive: inhibition [3] -3% | outcome [5] | outcome [6] | outcome [7] | outcome [8]
active: growth inhibition [1] 98% | inhibition [2] 100% | growth inhibition [4] 100%

CCN(CC)CCCC(C)Nc1ccnc2ccc(-c3ccccc3)cc12 (stereo not given)
inactive: growth inhibition [1] 21% | inhibition [2] 0% | inhibition [3] 2% | outcome [5] | outcome [6] | outcome [7] | outcome [8]
active: growth inhibition [4] 98%

— PubChem BioAssay
